Compound activity: PubChem, Broad Institute
aSyn 5UTR act: Activators via SNCA 5'UTR binding, MLPCN; alpha-synuclein 5'UTR reporter, activators screen; activity score, % (tested at 7.5 µM), hits read low; 300,000 tested, 7.1% active; in the data active means activity score below about -60%
* hit, by the source's call. A selection follows.

SMILES	aSyn 5UTR act
CC(C)(C)c1ccc(C(=O)Nc2ccc(F)cc2)s1	-140*
CN(C)S(=O)(=O)c1cc(NC(=O)c2cc(=O)c3ccccc3o2)ccc1Cl	-66*
CCN(CC)c1ccc2cc(-c3nc4ccccc4n3C)c(=O)oc2c1	-226*
Cc1[nH]c2ccccc2c1C(=O)CSc1nc2ccccc2[nH]1	-100*
Clc1ccc(-c2nc(C3CCCCC3)no2)cc1	-160*
O=[N+]([O-])c1ccccc1N/N=C\c1ccccc1F	-165*
COc1ccc2[nH]c(=O)c(CN(Cc3cccs3)S(=O)(=O)c3c(C)ccc4nsnc34)cc2c1	89
COc1cc(SC)ccc1C(=O)Nc1ncc(Cl)cc1Cl	-91*
CCn1cnc2sc(-c3ccccc3)cc2c1=O	-130*
CC(C)(C)NC(=O)C(=O)N/N=C/c1cccs1	-120*
O=C(Nc1nccs1)c1ccc(-c2ccc(F)cc2)o1	-260*
O=C(NC1CCCC1)c1cc2ccccc2o1	-107*
COCc1nc(-c2ccc(-c3ccccc3)nc2OC)no1	-100*
Cc1ccc2c(c1)sc[n+]2Cc1ccccc1	-256*
COc1ccc(-c2nc3ccccn3c2NCc2ccc3c(c2)OCO3)cc1	-91*
Cc1cccc(-c2noc(-c3ccc(Cl)cc3[N+](=O)[O-])n2)c1	-151*
c1ccc(-c2cnc(-c3ccccc3)nc2)cc1	-66*
CCN1/C(=C2\OC(=S)N(C)C2=O)Sc2ccccc21	-129*
Nc1ccc2c(c1)C(=O)c1ccccc1C2=O	-145*
CC(/C=N/NC(=O)c1ccccc1F)=C\c1ccccc1	-138*
O=C(/C=C/c1ccc(F)cc1)NC(=S)N1CCN(c2ccccn2)CC1	-85*
O=C1C(c2cc(=O)c3ccccc3[nH]2)=C(O)c2ccccc21	-118*
O=[N+]([O-])c1ccc(Sc2n[nH]c(-c3ccccc3)n2)nc1	-73*
O=C(O)c1ccc(-c2noc(-c3cccc(C(F)(F)F)c3)n2)cc1	-83*
CCc1ccc(-c2ccc(SCC(=O)Nc3nnc(C)s3)nn2)cc1	-83*
SMILES	aSyn 5UTR act
CN1C2=CC=CC=CC2=[N+](C)C12C([N+](=O)[O-])=CC(=[N+]([O-])[O-])C=C2[N+](=O)[O-] (configuration not stated)	-73*
Cc1ccc(-c2nc(-c3cccnc3)no2)cc1	-78*
Cn1c(=O)[nH]c(=O)c2c1nc(Br)n2Cc1cccc(Br)c1	-70*
Cc1ccc(C(=O)Nc2ccc(Cl)cc2C)c(Cl)c1	-71*
COCCNC(=S)N1CCC(C(=O)c2ccc3c(c2)OCCO3)CC1	-75*
Cc1cc(C(=O)Nc2sc(C)c(C)c2C#N)c(C)o1	-65*
S=c1[nH]c(-c2ccccc2)cn1/N=C/c1ccc(Br)cc1	-81*
O=C(O)c1ccc(NC(=S)NC(=O)c2ccc3ccccc3c2)cc1	-64*
CCOC(=O)c1cnc(SCc2cccc(C)c2)nc1N	-89*
CNC(=O)c1sc(-c2ccccc2)nc1C	-78*
COc1cc2nc(Nc3cccc(F)c3)nc(N)c2cc1OC	-93*
CCN(C(=O)COC(=O)c1cc(-c2ccc3cc(OC)ccc3c2)nc2ccccc12)C1CCS(=O)(=O)C1 (configuration not stated)	67
O=C(NCCc1ccccc1)c1cnc2sccn2c1=O	-90*
Brc1ccc(-c2nc(-c3ccccn3)no2)o1	80
COc1ccc(OC)c(NS(=O)(=O)c2ccc(SC)cc2)c1	-161*
Cc1cc(C(=O)Nc2sc(C)c(C)c2C#N)no1	-170*
CCCCN(C)C(=O)c1cc2cc3cc(OC)ccc3nc2o1	-121*
CC(C)(C)c1csc(CS(=O)(=O)c2ccccn2)n1	-63*
Cc1cc(NC(C)c2ccccc2)n2ncc(-c3ccccc3)c2n1 (configuration not stated)	-83*
N=c1c2ccccc2nnn1-c1ccc(C(F)(F)F)cc1	-147*
C/C(=N\NC(=O)c1c(C)nc2ccccn12)c1ccc(O)cc1O	84
COc1ccc(OC(=O)Nc2ccccc2)cc1	-92*
Cc1ccc(N2CN=C(c3ccccc3)NC2=S)cc1	-113*
Cn1c(N2CCOCC2)c(/C=N/OC(=O)c2ccc(F)cc2)c2ccccc21	73
CCOc1ccccc1NC(=O)/C=C/c1ccccc1[N+](=O)[O-]	-88*
SMILES	aSyn 5UTR act
O=C(NCc1ccccc1)C(=O)Nc1cccc(C(=O)O)c1	74
CS(=O)Cc1cc(Sc2ccccc2)nc(-c2cccnc2)n1 (configuration not stated)	-66*
CN(C)S(=O)(=O)c1ccc(C(=O)Nc2ccc3ncccc3c2)cc1	-86*
O=C(Nc1ccc2c(c1)OCCO2)N1CCN(Cc2ccccc2)CC1	-66*
CCn1ncc(Br)c1C(=O)Nc1ccc2c(c1)OCCO2	-94*
Cc1cccc(-n2ncc3c(N(C)Cc4ccccc4)ncnc32)c1	-169*
Cc1ccc(-n2ncc(Cl)c2C(=O)NC2CC2)cc1	-153*
Cc1ccc(N(C)/N=C/c2ccc(Cl)cc2Cl)nn1	-92*
O=C(CSc1ncn(-c2ccccc2)n1)c1cccs1	-177*
Cc1ccsc1C(=O)NCCc1nnc2ccccn12	-78*
Cc1cc(NC(=O)c2ccc(F)cc2)no1	-79*
COc1ccc(NC(=O)c2cc3ccccc3[nH]2)cc1	-228*
O=C(Nc1ccccc1)Nc1cccc(C(F)(F)F)c1	-73*
CC1CCCN(C(=O)COc2ccc3c(c2)OCO3)C1 (configuration not stated)	-69*
COc1ccc(C(=O)Nc2ccc3[nH]ccc3c2)cc1	66
COc1ccc(-c2nc(NC(=O)CSc3nnc(C)s3)ns2)cc1	-70*
CSc1cccc(NC(=O)c2ccccn2)c1	-103*
CC(C)OC(=O)Cc1nc2sc(-c3ccccc3)cc2c(=O)[nH]1	-87*
Cc1cc(Nc2ccc(C)c(Cl)c2)nc(N2CCOCC2)n1	-70*
S=C(NCc1ccco1)Nc1ccc(Br)cc1Cl	-141*
COC(=O)c1c(-c2ccc(Br)cc2)noc1N	-65*
COc1ccc2cc(-c3[nH]ncc3CN3C[C@@H]4CCC[C@H]3C4)ccc2c1	-78*
Cc1nnc(SCc2ccccc2)nc1-c1ccccc1	-124*
CCOc1ccc(C(=O)COC(=O)Cc2n[nH]c(=O)c3ccccc23)cc1	-87*
O=C1NC2(CCCCC2)C(=O)N1/N=C/c1ccccc1Br	-81*
SMILES	aSyn 5UTR act
COc1ccc(NC(=O)c2ccc(Oc3ncccn3)cc2)cc1	-84*
COc1ccc(-c2cc3ccccc3oc2=O)cc1	-71*
O=C(Nc1nccs1)c1ccc(-c2ccc(Cl)cc2)o1	-207*
Cc1c(C(=O)OCC(C)C)[nH]c2c1C(=O)CC(c1ccco1)C2 (configuration not stated)	70
COc1cc(/C=N/N(C)c2ccccc2)ccc1O	-156*
COc1ccc(OC)c(-c2cc(C(=O)Nc3c(C)nn(Cc4ccccc4)c3C)no2)c1	61
COc1ccc(N=CC2=C(O)c3ccccc3C2=O)cc1	-80*
Cc1ccc(CONC(=O)c2ccccc2)cc1	-101*
CSC1=NSC2=NC(=O)/C(=C\c3cccs3)C(=N)N12	-199*
c1ccc(-n2ncc3c(NC4CCCCCC4)ncnc32)cc1	-97*
CCSc1nnc(NC(=O)c2csc(C)c2)s1	-176*
